Measured values from PubChem BioAssay AID1565 (Sanford-Burnham Center for Chemical Genomics, 2009).
About 3,200 (1.1%) of roughly 290,000 compounds were called active. The sample holds actives, similar compounds and a random draw of the others, so the mix is not that of the screen. Unmarked numbers belong to inactive results. Rule as the data show it: active = inhibition above about 60%; inactive = the rest. Peptide text beside a SMILES is read from it.

Biological target: Phosphoethanolamine/phosphocholine phosphatase (Homo sapiens) (UniProt Q8TCT1)
Sequence (Q8TCT1 whole entry, looked up): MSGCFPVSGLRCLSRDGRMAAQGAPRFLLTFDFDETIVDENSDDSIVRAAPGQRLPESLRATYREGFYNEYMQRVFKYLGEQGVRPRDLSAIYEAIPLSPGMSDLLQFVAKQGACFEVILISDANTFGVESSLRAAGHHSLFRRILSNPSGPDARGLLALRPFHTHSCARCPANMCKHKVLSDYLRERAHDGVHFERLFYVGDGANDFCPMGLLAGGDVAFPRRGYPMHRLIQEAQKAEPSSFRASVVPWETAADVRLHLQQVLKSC
Assay: PubChem AID 1565
Details: recombinant PHOSPHO1, absorbance phosphatase assay; at 13.3 µM; hits give high values

Row | Structure (SMILES) | inhibition
1 | Cc1nc2sc(C(c3ccco3)N3CCOCC3)c(O)n2n1 (centres undefined) | -2.3%
2 | Clc1c(OCCCn2ccnc2)ccc2ccccc12 | 13.9%
3 | O=C(NCCN1CCCC(O)C1)c1cc(COc2c(F)cccc2F)on1 (centres undefined) | 54.7%
4 | O=C(Nc1cccc(F)c1)N1C2CCC1CC(O)(c1cccnc1)C2 (centres undefined) | 61.5% (active)
5 | CCC(C(=O)OC)n1cnc2c(oc3ccccc32)c1=O (centres undefined) | 1%
6 | CCCc1c(C(=O)Nc2ccc(F)cc2)cnn1-c1ccccc1 | 41.2%
7 | COCCNC(=O)c1ccc2nc(Cc3ccc(OC)c(OC)c3)oc2c1 | -8.2%
8 | CC1CCN(C(=O)Cn2nnnc2CN2CCOCC2)CC1 | 47.5%
9 | Cc1ccc(-c2cc(N)on2)cc1 | 1.1%
10 | Cc1cc(C)cc(NS(=O)(=O)c2ccc(F)cc2)c1 | 28.3%
11 | O=c1ccc(-c2ccc(S(=O)(=O)Nc3ccccc3)o2)n[nH]1 | 1%
12 | COc1cccc(/C=N/Nc2ncc(C(F)(F)F)cc2Cl)c1O | -8.9%
13 | C/C(=C\c1ccccc1)C1NC(=O)c2c(sc3c2CCCC3)N1 (centres undefined) | 12.2%
14 | CCCC(C)c1nnc(NC(=O)C2CC(=O)N(c3ccc(OCC)cc3)C2)s1 (centres undefined) | 36.2%
15 | Cc1ncn(C23CC4CC(CC(O)(C4)C2)C3)n1 | 12.9%
16 | COc1ccc(NS(=O)(=O)c2ccc(NC(=S)NC(=O)CC(C)C)cc2)cc1 | -49.5%
17 | CCOc1ccc(/C(O)=C2\C(=O)C(=O)N(c3ccc(OC)cc3)C2c2ccccc2[N+](=O)[O-])cc1 (centres undefined) | 60.8% (active)
18 | Cc1nn(C)cc1CNC(=O)Nc1ccc(Cl)cc1 | 8%
19 | CCCCCn1c(=O)[nH]c2cc(C(=O)NCCCN3CCCCC3C)ccc2c1=O (centres undefined) | 26.1%
20 | CC1CCN(C(=S)NC(=O)c2ccccc2Br)CC1 | 17.4%
21 | O=C(Nc1ccc(Cl)c(Cl)c1)N1CC=C(c2ccccc2)CC1 | 61.1% (active)
22 | COc1ccc(OCc2n[nH]c(=S)n2N)cc1 | 70.9% (active)

Row | Structure (SMILES) | inhibition
23 | Cc1ccc(S(=O)(=O)Cc2cc(-c3ccc(Cl)cc3)no2)cc1 | 65.8% (active)
24 | Cc1ccc(C)c(S(=O)(=O)Nc2cccc(-n3cnnn3)c2)c1 | 34.8%
25 | CC(=O)c1cc(C#N)c(N2CCCCC2)nc1C | 1.5%
26 | CCOC(=O)N1CCN(C(=O)CSc2nnc(-c3c[nH]c4ccccc34)n2CCOC)CC1 | 25.5%
27 | CN(C)c1cccc(C(=O)N2CCC(n3nccc3NC(=O)C3CCOC3)CC2)c1 (centres undefined) | 27.6%
28 | Cc1ccc(NC(=O)C2CCN(S(=O)(=O)c3ccc4c(c3)NC(=O)CO4)CC2)cc1C | 26.1%
29 | CCn1c(SCC(=O)NCc2ccco2)nnc1-c1ccc(N)cc1 | 42.7%
30 | Cc1ccc(C(=O)Nc2nnc(-c3cccs3)s2)cc1C | 60.1% (active)
31 | O=S1(=O)N=C(N(CCO)/N=C/c2ccccc2F)c2ccccc21 | 28.4%
32 | CCCC(=O)N1CCN(c2nnc(-c3ccc(C)cc3)c3ccccc23)CC1 | 30.8%
33 | CN(NS(=O)(=O)c1cccs1)c1ncc(C(F)(F)F)cc1Cl | 33.5%
34 | NC(=O)c1c(NC(=O)CSc2nnc(-c3ccco3)n2N)sc2c1CCCC2 | 103% (active)
35 | COCCCC1CCN(C(=O)C2CCC(=O)N(C3CCCCCC3)C2)CC1 (centres undefined) | 26.5%
36 | CCc1ccc(-c2nc(SCC(=O)NC3CCCC3)n[nH]2)cc1 | 19.2%
37 | CCCCNC(=O)CN1C(=O)NC(Cc2ccccc2)(Cc2ccccc2)C1=O | 35%
38 | CCn1c(Cc2cccs2)nnc1SCC(=O)c1ccc(C)cc1 | 67.3% (active)
39 | Cc1ccc(C)c(NC(=O)c2cc(-c3cc(C)cc(C)c3O)n[nH]2)c1 | 41.9%
40 | COc1ccccc1C1/C(=C(/O)c2ccc(OC(C)C)cc2)C(=O)C(=O)N1c1cc(C)on1 (centres undefined) | -55.7%
41 | CCn1c(COc2ccc(OC)cc2)nnc1SCC(=O)Nc1cc(OC)ccc1OC | -14.1%
42 | O=C(CSc1nnnn1C1CCCC1)N1CCCCC1 | 30.7%
43 | CC(=O)Nc1ccc(NC(=O)C2CCCN2S(=O)(=O)c2cccc(C(F)(F)F)c2)cc1 (centres undefined) | 24%
44 | CCCCCN(C(=O)CCC(=O)OCC(=O)NCc1ccc(OC)cc1)c1c(N)n(CCCC)c(=O)[nH]c1=O | 36.6%

Row | Structure (SMILES) | inhibition
45 | COc1cc(NC(=O)CN(C)S(=O)(=O)c2ccc3nc(C)sc3c2)cc(OC)c1 | -3%
46 | S=C(c1ccccc1)N1CCCC1 | 29%
47 | Cc1nnc(SCC(N)=O)n1CC1CCCO1 (centres undefined) | 14.5%
48 | CCOC(=O)N1CCN(CC(=O)Nc2ccc(F)cc2)CC1 | 60.1% (active)
49 | CNC(=O)c1ccc(NC(=O)c2cccc(C(F)(F)F)c2)cc1 | 47.6%
50 | S=c1[nH]cc(-c2ccc(Cl)cc2)n1-c1ccccc1 | 69.5% (active)
51 | Cc1cccc(C(=O)N2CCCN(C(=O)c3cccc(C)c3)CC2)c1 | 8.5%
52 | O=C(CNC(=O)c1ccccc1)NCC(=O)OCC(=O)c1ccccc1 (HELM PEPTIDE1{[O=C(c1ccccc1)[*:2]].G.G.[O=C(CO[*:1])c1ccccc1]}$$$$V2.0) | 27.8%
53 | COC(=O)Cc1cnc(NC(=O)CSc2nc(C(C)C)cc(=O)[nH]2)s1 | 26.5%
54 | Cn1cc(CN2CCC(C(O)CCc3ccccc3)CC2)c(-c2ccccc2F)n1 (centres undefined) | 28.2%
55 | Cc1ccc(NC(=O)CSc2sc3c(O)cc(=O)[nH]c3c2C#N)cc1C | 19.4%
56 | Oc1c(C(c2ccco2)N2CCC3(CC2)OCCO3)sc2ncnn12 (centres undefined) | 95.9% (active)
57 | Cc1ccc(NC(=O)CN2C(=O)NC(C)(c3ccc(Cl)cc3)C2=O)c(Br)c1 (centres undefined) | 27.9%
58 | Cc1ccc(CC2C(=O)N(c3ccc(F)cc3)C(=O)C2C)cc1 (centres undefined) | -2.6%
59 | Cc1ccc(S(=O)(=O)N2CCN(C(=O)N3CCOCC3)CC2)c(C)c1 | -7.3%
60 | Cc1sc2ncn(CC(=O)NCCCC(=O)NCc3ccc(F)cc3)c(=O)c2c1C | 31.9%
61 | COc1cc2c(cc1OC)C(/C=C/c1ccco1)=NCC2 | 5.3%
62 | O=C1NC(c2ccncc2)Nc2sc3c(c21)CCCC3 (centres undefined) | 97.6% (active)
63 | CCCC(C)NC(=O)C1CCN(C(=O)C2CC(=O)N(c3ccc(C)cc3)C2)CC1 (centres undefined) | 14.2%
64 | COc1ccccc1C(=O)Nc1ccnn1C1CCN(Cc2cnn(C)c2)CC1 | 38.1%
